{"source": "PubChem BioAssay", "note": "Calls of active or inactive are those of the source.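 The calls were made as follows, unless noted: active = compounds that lower survival of DLD-1 colon cancer cells in the luminescence readout, no cutoff given; inactive = the rest.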", "data": [{"test_system": "not listed separately", "assay": "NPC library primary testing for decreased DLD-1 cell viability via CellTiter-Glo (AID 1117346)", "details": "DLD-1 viability, CellTiter-Glo luminescence; at 20 µM (top of the series)", "values": [{"compound": "CCN(CCCCOC(=O)c1ccc(OC)c(OC)c1)C(C)Cc1ccc(OC)cc1", "note": "(configuration not stated)", "viability decrease (inhibition)": "8% (inactive)"}, {"compound": "O=C(O)CSCC(=O)NC1CCSC1=O", "note": "(configuration not stated)", "viability decrease (inhibition)": "-4.25% (inactive)"}, {"compound": "O=C1c2ccccc2C(=O)C1c1ccccc1", "viability decrease (inhibition)": "-4.85% (inactive)"}, {"compound": "COCCCOc1cc(C[C@@H](C[C@H](N)[C@@H](O)C[C@H](C(=O)NCC(C)(C)C(N)=O)C(C)C)C(C)C)ccc1OC", "viability decrease (inhibition)": "12.1% (inactive)"}, {"compound": "Cc1onc(-c2ccccc2Cl)c1C(=O)N[C@@H]1C(=O)N2[C@@H]1SC(C)(C)[C@@H]2C(=O)O", "viability decrease (inhibition)": "-0.7% (inactive)"}, {"compound": "Cc1cccc(C(=O)O)c1O", "viability decrease (inhibition)": "-4.5% (inactive)"}, {"compound": "CCCCCCCCCCCCCCCCCCOCC(O)CO", "note": "(configuration not stated)", "viability decrease (inhibition)": "-8.8% (inactive)"}, {"compound": "CCN(CC)CCNC(=O)COc1ccc(OC)cc1", "viability decrease (inhibition)": "-6.15% (inactive)"}, {"compound": "CN1CCOC(c2ccccc2)c2ccccc2C1", "note": "(configuration not stated)", "viability decrease (inhibition)": "-7.2% (inactive)"}, {"compound": "CCCCC(=O)O[C@]1(C(=O)CO)[C@@H](C)C[C@H]2[C@@H]3CCC4=CC(=O)C=C[C@]4(C)[C@@]3(F)[C@@H](O)C[C@@]21C", "viability decrease (inhibition)": "11% (inactive)"}, {"compound": "C[n+]1c2cc(N)ccc2cc2ccc(N)cc21", "note": "(tested in a mixture with another compound)", "viability decrease (inhibition)": "95.2% (active)"}, {"compound": "CCC(C)n1ncn(-c2ccc(N3CCN(c4ccc(OC[C@H]5CO[C@](Cn6cncn6)(c6ccc(Cl)cc6Cl)O5)cc4)CC3)cc2)c1=O", "note": "(some centres not stated)", "viability decrease (inhibition)": "40.6% (inactive)"}, {"compound": "O=c1[nH]cnc2c1ncn2[C@@H]1O[C@H](CO)[C@@H](O)[C@H]1O", "viability decrease (inhibition)": "-12.5% (inactive)"}, {"compound": "CCN(CCCc1ccccc1)CCCc1ccccc1", "viability decrease (inhibition)": "60.1% (active)"}, {"compound": "CN1CCN(c2cc3c(cc2F)c(=O)c(C(=O)O)cn3-c2ccc(F)cc2)CC1", "viability decrease (inhibition)": "2.2% (inactive)"}, {"compound": "C/C=C1\\[C@H]2C=C(C)C[C@]1(N)c1ccc(=O)[nH]c1C2", "viability decrease (inhibition)": "0.1% (inactive)"}, {"compound": "COc1ccccc1OCC(O)CO", "note": "(configuration not stated)", "viability decrease (inhibition)": "-4.85% (inactive)"}, {"compound": "CC1=C(C)C(=O)C(C(CCCCCC(=O)O)c2ccccc2)=C(C)C1=O", "note": "(configuration not stated)", "viability decrease (inhibition)": "-13.3% (inactive)"}, {"compound": "NS(=O)(=O)c1cc2c(cc1Cl)NC(C(Cl)Cl)NS2(=O)=O", "note": "(configuration not stated)", "viability decrease (inhibition)": "6.3% (inactive)"}, {"compound": "C[C@@H]1CN(c2c(F)c(F)c3c(=O)c(C(=O)O)cn(C4CC4)c3c2F)C[C@H](C)N1", "viability decrease (inhibition)": "-6.7% (inactive)"}, {"compound": "O=C(O)c1ccccc1Nc1cccc(C(F)(F)F)c1", "viability decrease (inhibition)": "78.8% (active)"}, {"compound": "CCCc1ncc(C[n+]2ccccc2C)c(N)n1", "viability decrease (inhibition)": "-13.4% (inactive)"}, {"compound": "O=C(O)/C=C(\\CC(=O)O)C(=O)O", "viability decrease (inhibition)": "11.3% (inactive)"}, {"compound": "Cc1nc2n(c(=O)c1CCN1CCC(c3noc4cc(F)ccc34)CC1)CCC[C@H]2O", "viability decrease (inhibition)": "-6.6% (inactive)"}, {"compound": "NC(N)=NCCN1CCCCCCC1", "viability decrease (inhibition)": "23.4% (inactive)"}, {"compound": "Cc1cc(=O)n(-c2ccccc2)n1C", "viability decrease (inhibition)": "-8.2% (inactive)"}, {"compound": "C[N+]1(C)[C@@H]2CC(OC(=O)[C@H](CO)c3ccccc3)C[C@H]1[C@@H]1O[C@@H]12", "note": "(some centres not stated)", "viability decrease (inhibition)": "-6.1% (inactive)"}, {"compound": "CC(C)NC[C@@H](O)COc1cccc2ccccc12", "viability decrease (inhibition)": "13.7% (inactive)"}, {"compound": "Cc1c(C(=O)O)c(O)cc2c1C(=O)c1c(O)c([C@@H]3O[C@H](CO)[C@@H](O)[C@H](O)[C@H]3O)c(O)c(O)c1C2=O", "viability decrease (inhibition)": "34.5% (inactive)"}, {"compound": "CO[C@H]1C=CO[C@@]2(C)Oc3c(C)c(O)c4c(O)c(c(/C=N/N5CCN(C)CC5)c(O)c4c3C2=O)NC(=O)/C(C)=C\\C=C[C@H](C)[C@H](O)[C@@H](C)[C@@H](O)[C@@H](C)[C@H](OC(C)=O)[C@@H]1C", "viability decrease (inhibition)": "65.6% (active)"}, {"compound": "NC(CS)C(=O)O", "note": "(configuration not stated)", "viability decrease (inhibition)": "32.7% (inactive)"}, {"compound": "Cc1nc(-c2ccc(OCC(C)C)c(C#N)c2)sc1C(=O)O", "viability decrease (inhibition)": "28.7% (inactive)"}, {"compound": "Oc1cccc2[nH]ccc12", "viability decrease (inhibition)": "-8.1% (inactive)"}, {"compound": "CCCCCCCCCCCCCCCCC(C(=O)O)C(O)(CC(=O)O)C(=O)O", "note": "(configuration not stated)", "viability decrease (inhibition)": "102% (active)"}, {"compound": "C#CCN[C@@H]1CCc2ccccc21", "viability decrease (inhibition)": "-21.6% (inactive)"}, {"compound": "Cc1c[nH]c2ccccc12", "viability decrease (inhibition)": "10% (inactive)"}, {"compound": "CC(=O)Oc1c(C)c(C)c2c(c1C)CC[C@@](C)(CCC[C@H](C)CCC[C@H](C)CCCC(C)C)O2", "viability decrease (inhibition)": "-19.7% (inactive)"}]}, {"target": "6-phosphogluconate dehydrogenase, decarboxylating (Homo sapiens) (UniProt P52209)", "sequence (P52209 whole entry, looked up)": "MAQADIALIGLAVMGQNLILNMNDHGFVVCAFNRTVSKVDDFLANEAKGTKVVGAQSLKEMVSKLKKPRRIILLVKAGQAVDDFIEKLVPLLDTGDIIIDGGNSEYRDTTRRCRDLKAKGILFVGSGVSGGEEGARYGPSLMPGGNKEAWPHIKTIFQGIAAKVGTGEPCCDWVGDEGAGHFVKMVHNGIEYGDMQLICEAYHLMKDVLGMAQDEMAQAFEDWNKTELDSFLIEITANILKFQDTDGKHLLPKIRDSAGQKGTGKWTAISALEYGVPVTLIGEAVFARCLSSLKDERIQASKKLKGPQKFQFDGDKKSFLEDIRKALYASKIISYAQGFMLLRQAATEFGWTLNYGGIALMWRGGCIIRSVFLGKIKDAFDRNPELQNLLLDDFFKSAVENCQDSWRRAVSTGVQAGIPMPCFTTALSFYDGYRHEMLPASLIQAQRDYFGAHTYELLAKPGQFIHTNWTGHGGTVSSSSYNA", "assay": "inhibition of human phosphogluconate dehydrogenase – biochemical, recombinant enzyme, NADPH absorbance, primary screen (AID 1159550;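 active = at least 20% inhibition of 6-phosphogluconate dehydrogenase activity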)", "details": "recombinant 6PGD, NADPH absorbance 341 nm; at 10 µM; stronger effect = higher value", "values": [{"compound": "CCN(CCCCOC(=O)c1ccc(OC)c(OC)c1)C(C)Cc1ccc(OC)cc1", "note": "(configuration not stated)", "inhibition": "-12.1% (inactive)"}, {"compound": "O=C1c2ccccc2C(=O)C1c1ccccc1", "inhibition": "8.94% (inactive)"}, {"compound": "Cc1onc(-c2ccccc2Cl)c1C(=O)N[C@@H]1C(=O)N2[C@@H]1SC(C)(C)[C@@H]2C(=O)O", "inhibition": "-7.26% (inactive)"}, {"compound": "Cc1cccc(C(=O)O)c1O", "inhibition": "9.08% (inactive)"}, {"compound": "CCCCCCCCCCCCCCCCCCOCC(O)CO", "note": "(configuration not stated)", "inhibition": "-2.18% (inactive)"}, {"compound": "CCN(CC)CCNC(=O)COc1ccc(OC)cc1", "inhibition": "-14.6% (inactive)"}, {"compound": "CN1CCOC(c2ccccc2)c2ccccc2C1", "note": "(configuration not stated)", "inhibition": "5.09% (inactive)"}, {"compound": "CCCCC(=O)O[C@]1(C(=O)CO)[C@@H](C)C[C@H]2[C@@H]3CCC4=CC(=O)C=C[C@]4(C)[C@@]3(F)[C@@H](O)C[C@@]21C", "inhibition": "-3.61% (inactive)"}, {"compound": "O=c1[nH]cnc2c1ncn2[C@@H]1O[C@H](CO)[C@@H](O)[C@H]1O", "inhibition": "-10.6% (inactive)"}, {"compound": "CCN(CCCc1ccccc1)CCCc1ccccc1", "inhibition": "7.45% (inactive)"}, {"compound": "COc1ccccc1OCC(O)CO", "note": "(configuration not stated)", "inhibition": "12.6% (inactive)"}, {"compound": "NS(=O)(=O)c1cc2c(cc1Cl)NC(C(Cl)Cl)NS2(=O)=O", "note": "(configuration not stated)", "inhibition": "17.4% (inactive)"}, {"compound": "O=C(O)c1ccccc1Nc1cccc(C(F)(F)F)c1", "inhibition": "2.7% (inactive)"}, {"compound": "CCCc1ncc(C[n+]2ccccc2C)c(N)n1", "inhibition": "-3.15% (inactive)"}, {"compound": "NC(N)=NCCN1CCCCCCC1", "inhibition": "10.5% (inactive)"}, {"compound": "Cc1cc(=O)n(-c2ccccc2)n1C", "inhibition": "6.71% (inactive)"}, {"compound": "C[N+]1(C)[C@@H]2CC(OC(=O)[C@H](CO)c3ccccc3)C[C@H]1[C@@H]1O[C@@H]12", "note": "(some centres not stated)", "inhibition": "0.481% (inactive)"}, {"compound": "CC(C)NC[C@@H](O)COc1cccc2ccccc12", "inhibition": "5.64% (inactive)"}, {"compound": "Cc1c(C(=O)O)c(O)cc2c1C(=O)c1c(O)c([C@@H]3O[C@H](CO)[C@@H](O)[C@H](O)[C@H]3O)c(O)c(O)c1C2=O", "inhibition": "-2.65% (inactive)"}, {"compound": "CC(=O)Oc1c(C)c(C)c2c(c1C)CC[C@@](C)(CCC[C@H](C)CCC[C@H](C)CCCC(C)C)O2", "inhibition": "14% (inactive)"}]}]}
